A selection: hits, their analogues and other compounds. The true share with any hit is near 1.5%.
ABCB6 inh 2 – ABCB6 transporter inhibitors, primary screen, K562-ABCB6 cells, flow cytometry, MLPCN library; 360,000 tested, 0.19% active; K562-ABCB6 porphyrin accumulation, 1 h; stronger effect = lower value; AID 602162, 2011; fluorescence ratio to DMSO, % at 10 µM; ATP-binding cassette sub-family B member 6 (Homo sapiens), Q9NP58;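 active means fluorescence ratio to DMSO below 75%, the collection mean minus 3 SD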;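 further: signal is porphyrin accumulated inside mitochondria; 100% equals median channel fluorescence of DMSO control wells; lower ratio means ABCB6 inhibition with less porphyrin fluorescence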
Target sequence (Q9NP58 whole entry, looked up): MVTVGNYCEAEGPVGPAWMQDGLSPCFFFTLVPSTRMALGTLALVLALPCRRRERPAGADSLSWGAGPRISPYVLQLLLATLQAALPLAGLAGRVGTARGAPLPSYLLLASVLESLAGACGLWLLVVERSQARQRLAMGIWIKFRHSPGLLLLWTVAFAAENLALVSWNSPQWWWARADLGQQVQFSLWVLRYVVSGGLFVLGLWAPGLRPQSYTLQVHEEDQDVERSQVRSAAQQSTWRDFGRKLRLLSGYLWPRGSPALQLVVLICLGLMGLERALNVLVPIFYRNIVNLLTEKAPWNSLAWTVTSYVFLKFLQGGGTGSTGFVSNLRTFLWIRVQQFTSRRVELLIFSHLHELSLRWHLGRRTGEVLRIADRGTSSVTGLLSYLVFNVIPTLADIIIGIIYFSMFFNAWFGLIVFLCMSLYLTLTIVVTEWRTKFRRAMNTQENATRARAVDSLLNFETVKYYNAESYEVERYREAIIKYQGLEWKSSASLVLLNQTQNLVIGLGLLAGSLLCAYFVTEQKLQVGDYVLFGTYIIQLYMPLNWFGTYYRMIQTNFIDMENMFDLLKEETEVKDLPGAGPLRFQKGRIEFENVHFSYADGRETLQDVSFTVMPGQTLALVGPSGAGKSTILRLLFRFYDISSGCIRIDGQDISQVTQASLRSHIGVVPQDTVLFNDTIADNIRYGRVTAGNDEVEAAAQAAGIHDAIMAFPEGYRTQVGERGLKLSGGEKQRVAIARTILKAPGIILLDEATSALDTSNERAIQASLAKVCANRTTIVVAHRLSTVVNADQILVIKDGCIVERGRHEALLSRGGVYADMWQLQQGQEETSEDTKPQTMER
TMEM16A inh – TMEM16A chloride channel inhibitors, primary screen, cell-based, HTS; Anoctamin-1 (Mus musculus), Q8BHY3; HEK293 TMEM16A/YFP iodide influx fluorescence, ionomycin; normalized B-score (activity score, 25-100; higher = stronger inhibition) at 10 µM; 310,000 tested, 1.2% active; AID 588511, 2011;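 active means ratio plate-corrected score three or more library SD toward inhibition, starting fluorescence score within five deviations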;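 further: score derived from kinetic fluorescence span divided by baseline fluorescence per well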
DAGLB inh – DAGLB lipase inhibitors, primary screen, biochemical, fluorescence, HTS | Diacylglycerol lipase-beta (Homo sapiens), Q8NCG7 | HEK293T DAGLB membrane lysate, EnzChek fluorogenic substrate | inhibition, % at 5.17 µM | 340,000 tested, 0.059% active | AID 504411, 2011; in the data active means inhibition above about 34%;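 further: 0% = enzyme with vehicle and 100% = wells lacking enzyme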
iPSC survival up – enhancers of single-cell hiPSC survival, primary screen, ATPlite luminescence; 100% = ROCK inhibitor wells, 0% = DMSO; 360,000 tested, 0.044% active; survival enhancement, % at 20 µM; AID 602274, 2012; in the data active means survival enhancement above about 18%;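 further: cells exposed to compounds for 16 hours before the ATP read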
TMEM16A act – TMEM16A chloride channel activators or potentiators, primary screen, cell-based, HTS; AID 623877, 2012; 340,000 tested, 0.3% active; B-score at 10 µM; HEK293 TMEM16A/YFP-H148Q/I152L, iodide quench fluorescence; stronger effect = lower value;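 active means fluorescence-ratio B-score plate-corrected deviation score at least 3 library SD below zero, with starting fluorescence score within 5 deviations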;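 further: channel opened by trigger with iodide after compound preincubation; score built on the fluorescence ratio of max minus min over baseline; more negative score means more quench and so TMEM16A activation or potentiation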
TMEM16A reconf – TMEM16A chloride channel inhibitors, confirmation, cell-based, re-confirmation; shares compounds with TMEM16A inh; HEK293 TMEM16A/YFP-H148Q, iodide quench fluorescence; ionomycin added to raise cell calcium; inhibition, % at 10 µM; 2,300 tested, 39% active;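 active means mean duplicate percent inhibition, scaled so buffer wells are 0 and the reference blocker 100, over three buffer SD above buffer mean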
HEK293 Ca mobil – calcium mobilization in TMEM16A/YFP HEK293 cells, confirmation, counter-screen for TMEM16A inhibitor project; calcium response (% of ionomycin), % at 10 µM; 2,300 tested, 2% active; Fluo4 calcium mobilization; shares compounds with TMEM16A inh;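 active means duplicate-averaged calcium signal over 20% of the ionomycin maximum, relative to buffer baseline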;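 further: each well's signal is peak minus trough fluorescence divided by its pre-addition baseline; 0% = buffer wells and 100% = ionomycin wells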
Parental YFP cnt – iodide YFP quench changes in parental YFP-HEK293, counter-screen for TMEM16A inhibitor project, cell-based; shares compounds with TMEM16A inh; ionomycin; YFP ratio F(max-min)/F0 at 10 µM; 2,300 tested, under 10 active;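 active means yellow fluorescent protein signal ratio exceeding the buffer control mean by over 5 SD of those controls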;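 further: ratio is mean of duplicate wells from kinetic YFP trace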
ClC-1 rat inh – ClC-1 chloride channel inhibition, selectivity assay for TMEM16A inhibitor project, cell-based, voltage-dependent ClC-1 | ratio percent, % at 10 µM | CHO ClC-1-YFP, iodide influx fluorescence quench; iodide control reads 0, buffer control 100 | shares compounds with TMEM16A inh | 2,300 tested, under 10 active | AID 652236, 2013;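 active means duplicate-mean ratio percent above the mean of iodide-only control wells, which defines zero, plus 5 of their SD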;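 further: higher percent means stronger block of ClC-1 iodide influx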
* hit, by the source's call; i = inactive; . = not tested or not shown.

SMILES	ABCB6 inh 2	TMEM16A inh	DAGLB inh	iPSC survival up	TMEM16A act	TMEM16A reconf	HEK293 Ca mobil	Parental YFP cnt	ClC-1 rat inh
CCOCCCNC(=S)N1CCN(c2nc(-c3ccc(F)cc3)cs2)CC1	90.0	100*	-5.6	-0.4	i	31.0%*	i	-0.987	-23.5
Cc1ccc(C2C(C(=O)c3ccco3)=C(O)C(=O)N2c2nnc(C)s2)cc1 (stereo unspecified)	99.0	i	0.5	2.2	i	.	.	.	.
NNC(=O)C1SCCN1S(=O)(=O)c1ccc(Cl)cc1 (stereo unspecified)	94.0	i	-2.0	0.2	i	.	.	.	.
CCCC(=O)Nc1c2c(nn1-c1ccc(C)cc1)CS(=O)(=O)C2	104.0	100*	-9.1	-0.3	i	i	i	-1.01	-10.0
CC1=C([N+](=O)[O-])C(c2ccccc2)C2=C(N1)c1ccccc1C2=O (stereo unspecified)	107.0	25*	22.9	-0.1	i	38.0%*	i	-1	3.0
COc1cccc(C2=CC(c3cccc(OC)c3OC(F)F)n3nnnc3N2)c1 (stereo unspecified)	105.0	100*	-0.8	-1.2	i	i	i	-1.02	-3.0
COc1ccccc1NC(=O)COc1ccc(/C=N/NC(=O)CSCc2ccc(Cl)cc2)cc1	104.0	100*	-3.4	-3.5	i	18.5%*	i	-1.08	3.5
COc1cccc(NC(=O)c2ccc(CN3CCc4ccccc4C3)cc2)c1	105.0	i	-3.2	1.0	i	.	.	.	.
CC(C)c1ccc(OCc2ccc(C(=O)N3CCCC3)o2)cc1	100.0	25*	-1.2	0.2	i	53.0%*	i	-1.09	-15.0
CCOc1ccc2c(c1)sc1nc(C(=O)OC)cc(=O)n12	97.0	i	-0.2	0.6	i	.	.	.	.
CC1CC(C)CN(c2ncnc3c2cnn3Cc2ccc(Cl)cc2)C1 (stereo unspecified)	110.0	25*	-8.0	-0.7	i	i	i	-1.01	-2.0
C=CC[n+]1c(-c2ccccc2)csc1NC(C)(C)C	96.0	i	-3.9	0.5	i	.	.	.	.
Cc1noc(C)c1NC(=O)Nc1cccc2c1O[C@@H](CN(C)C(=O)Nc1ccc3c(c1)OCO3)[C@@H](C)CN([C@H](C)CO)C2=O	100.0	.	-1.0	-1.6	i	.	.	.	.
N#CC1(Cc2ccccc2)c2ccccc2C=CN1C(=O)c1ccccc1 (stereo unspecified)	104.0	100*	-3.0	5.0	i	i	i	-1.22	-12.0
CCNS(=O)(=O)c1ccc(CCC(=O)N2CCN(Cc3ccccc3)CC2)cc1	93.0	i	-0.1	-0.6	i	.	.	.	.
COc1ccccc1N1CCN(CCCNC(=O)Cn2ncc3c([nH]c4ccccc43)c2=O)CC1	101.0	i	0.5	2.4	i	.	.	.	.
CC(=O)Nc1ccc(NC(=O)C(C)OC(=O)CSc2ccc(Br)cc2C)cc1 (stereo unspecified)	97.0	i	3.0	0.1	i	.	.	.	.
Cc1cc(C)nc(/N=C(\N)Nc2ccc(SC(F)F)cc2)n1	94.0	100*	-3.5	-0.6	i	i	32.0%*	-0.978	-6.0
COc1ccc(C(C(=O)NC(C)(C)C)N(C(=O)CCC(=O)Nc2cc(C)on2)c2ccccc2F)cc1 (stereo unspecified)	93.0	i	2.2	0.8	i	.	.	.	.
COc1cc(/C=C2\CC/C(=C\c3cc(OC)c(O)c(OC)c3)C2=O)cc(OC)c1O	136.0	i	2.9	-2.3	i	.	.	.	.
Nc1c(N(CCCO)C(=O)C2CCCCC2)c(=O)[nH]c(=O)n1Cc1ccccc1	92.0	.	1.1	0.0	i	.	.	.	.
O=c1cc(C(F)(F)F)[nH]c2c(OC(F)(F)F)cccc12	93.0	100*	-1.8	-0.1	i	28.0%*	i	-1.1	-16.5
NS(=O)(=O)c1cc2c(cc1Cl)NC(Cc1ccccc1)NS2(=O)=O (stereo unspecified)	95.0	i	-2.1	-0.2	i	i	i	-0.915	-10.5
COc1ccccc1NC(=O)C(C)OC(=O)CC1CCCCC1 (stereo unspecified)	80.0	.	-9.2	0.3	i	.	.	.	.
CCSc1nnc(NC(=O)NC(CC)(C(F)(F)F)C(F)(F)F)s1	104.0	100*	-6.3	-1.4	i	16.0%*	i	-1	-18.5
SMILES	ABCB6 inh 2	TMEM16A inh	DAGLB inh	iPSC survival up	TMEM16A act	TMEM16A reconf	HEK293 Ca mobil	Parental YFP cnt	ClC-1 rat inh
COc1ccc(Br)cc1/C(C)=N/NC1=NCCN1	97.0	100*	2.7	-1.0	i	19.5%*	i	-0.858	-10.0
COCCN1C(=O)COc2ccccc2C1C(=O)NC1CCCCC1 (stereo unspecified)	102.0	.	.	1.3	.	.	.	.	.
CCOC(=O)C1=C(CSc2nc(-c3ccccc3)ccc2C#N)OC(N)=C(C#N)C1c1ccccc1 (stereo unspecified)	360.0	i	-4.0	0.4	i	i	i	-1.27	0.0
COc1ccccc1OCC(=O)c1[nH]c(C)c(C(C)=O)c1C	90.0	25*	1.7	0.2	i	i	i	-1.11	-21.5
Cn1c(CN2CCCC2)nc2cc(NC(=O)c3ccc(Cl)cc3)ccc21	96.0	i	1.1	-0.5	i	.	.	.	.
CCN(C(=O)COC(=O)C1=COCCO1)c1c(N)n(Cc2ccccc2)c(=O)[nH]c1=O	99.0	.	1.7	2.4	i	.	.	.	.
CCCn1nnnc1NCc1ccccc1OCc1ccc(F)cc1	101.0	i	-2.7	-1.8	i	i	i	-1.08	-7.0
C[C@@H](C(=O)NCCc1ccccc1)N1C(=O)N2CCc3c([nH]c4ccccc34)[C@@]2(C)C1=O	101.0	i	2.9	-2.9	i	.	.	.	.
Cc1cccc(NC(=O)c2ccc(CN3CCN(Cc4ccccc4)CC3)cc2)c1	95.0	25*	1.1	2.3	i	i	i	-0.871	-12.5
O=C(C1CCC(CNS(=O)(=O)c2ccccc2)CC1)N1CCOCC1 (stereo unspecified)	77.0	25*	-1.6	-0.9	i	i	i	-1.03	-8.0
CCc1nonc1NC(=O)c1oc2ccc(F)cc2c1C	101.0	i	-1.8	-0.1	i	.	.	.	.

High-throughput results deposited in PubChem by several laboratories.
